Among all 130,000 compounds or so, about 1,200 (0.92%) were called active.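 The calls were made as follows: active = inhibition above the mean plus 3 SD, with well images judged a real hit on visual review (cut at about 60% in these data, passing the limit was not always enough); inconclusive = inhibition over the cutoff but images rejected on review; inactive = inhibition not above the cutoff.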 Shown is part of a subset that was picked to be rich in actives.
Test: inhibitors of insulin promoter-driven GFP, primary screen, imaging, TRM-6 cells (human fetal islet line), eGFP reporter, cell count (AID 1273;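 as to normalized cell count: cells exposed to compound for 48 h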)
Settings: at 2 µM, reporter expression induced with tamoxifen; inhibition: stronger effect = higher value; normalized cell count: measured here: cell count, toxicity
In the case of `CCCCNC(=O)N1CCN(S(C)(=O)=O)CC1`, the inhibition was -42.9% (inactive) and the normalized cell count was 86.1%. With `CC(C)C(=O)NCc1cc(-c2ccc(Cl)cc2)no1` the inhibition was 55% (inactive) and the normalized cell count was 86.2%. With `CCc1ccc(NC(=O)c2ccc(Cn3cc([N+](=O)[O-])cn3)cc2)cc1` the inhibition was 6.25% (inactive) and the normalized cell count was 63.8%. With `COC(=O)CC1=NN(c2ccccc2)C(=O)C1` the inhibition was 0% (inactive) and the normalized cell count was 102%. For `O=[N+]([O-])c1ccc(N2CCNCC2)cc1NCc1cccnc1`, the inhibition was 66.7% (active) and the normalized cell count was 150%. For `Nc1cccc(CCc2nc3ccccc3[nH]2)c1`, the inhibition was 17.2% (inactive) and the normalized cell count was 146%. For `COc1ccc2oc(=O)c(C(=O)N3CCCC3)cc2c1`, the inhibition was 44.4% (inactive) and the normalized cell count was 107%. In the case of `COC(=O)c1ccc(Cc2ccccc2)o1`, the inhibition was 92.9% (active) and the normalized cell count was 83.1%. With `COC(=O)c1nc(NC(=O)c2ccc(F)cc2)n[nH]1` the inhibition was 28.6% (inactive) and the normalized cell count was 129%. With `CN(C)C=NC(=O)c1cccn1-c1ncc(C(F)(F)F)cc1Cl` the inhibition was 31.2% (inactive) and the normalized cell count was 84.7%. In the case of `O=c1[nH]c(CN2CCOCC2)nc2scc(-c3ccccc3)c12`, the inhibition was 25% (inactive) and the normalized cell count was 148%. With `Cc1cnc(C(=O)OCC(=O)Nc2ccc(Cl)cc2Cl)cn1` the inhibition was 81.5% (active) and the normalized cell count was 20%. In the case of `Cc1nc(NC(=O)CN(C)S(=O)(=O)c2ccc(Cl)cc2)sc1C`, the inhibition was 80% (active) and the normalized cell count was 67.9%. With `COCc1cc(C(C)=O)ccc1OC` the inhibition was 30.8% (inactive) and the normalized cell count was 97.5%. In the case of `CCSc1nnc(NC(=O)c2ccc(C)cc2)s1`, the inhibition was -38.7% (inactive) and the normalized cell count was 45.1%. With `COC(=O)NNC1=CC(=O)CC(C)(C)C1` the inhibition was -26.7% (inactive) and the normalized cell count was 74.6%. In the case of `O=C(C1CCCO1)N1CCN(C(=S)NC2CC2)CC1` (stereo not given), the inhibition was -29.4% (inactive) and the normalized cell count was 80.6%. For `Cc1ccc(OCCCn2c(=O)oc3ccccc32)cc1`, the inhibition was -26.7% (inactive) and the normalized cell count was 84.1%. With `O=C(Nc1ccc(N2CCN(C(=O)C3CC3)CC2)cc1)c1cccs1` the inhibition was 36.8% (inactive) and the normalized cell count was 132%. For `CCCC(NC(=O)c1ccccc1)c1nc2ccccc2n1Cc1ccc(C(=O)OC)o1` (stereo not given), the inhibition was -17.5% (inactive) and the normalized cell count was 206%. In the case of `CC(=O)c1cnc(SCC(=O)O)nc1C`, the inhibition was 26.7% (inactive) and the normalized cell count was 105%. With `CCCCn1nc(C(=O)Nc2ccc(S(=O)(=O)Nc3ncccn3)cc2)c2ccccc2c1=O` the inhibition was 25% (inactive) and the normalized cell count was 158%. In the case of `CCOC(=O)Cn1nnnc1C`, the inhibition was 26.7% (inactive) and the normalized cell count was 95.5%. For `Cc1nnsc1C(=O)Nc1cccc(Cl)c1C`, the inhibition was 50% (inactive) and the normalized cell count was 71.6%. In the case of `COc1ccccc1C1=Nc2cccc3cccc(c23)N1`, the inhibition was -6.67% (inactive) and the normalized cell count was 113%. In the case of `Cc1ccsc1CNn1cnnc1SCc1ccccc1F`, the inhibition was 86.5% (active) and the normalized cell count was 28.9%. For `CCN(CC)CCNC(=O)c1sc2ncn(CC(=O)Nc3ccc(C)c(Cl)c3)c(=O)c2c1C`, the inhibition was -14.3% (inactive) and the normalized cell count was 89.6%. In the case of `C=CCC1(CC=C)CCCN1C(=O)CC1C(=O)NCCN1Cc1ccccc1OC` (stereo not given), the inhibition was 20% (inactive) and the normalized cell count was 91.1%. In the case of `CC(=O)c1ccc(NC(=O)C(C)NCc2ccc(Cl)cc2)cc1` (stereo not given), the inhibition was -189% (inactive) and the normalized cell count was 58.5%. With `CCN1CCN(c2ccc(NC(=O)c3cnccn3)cc2)CC1` the inhibition was -35.7% (inactive) and the normalized cell count was 74.9%. In the case of `Cc1nn(-c2ccccc2)c(C)c1/C=C/C(=O)OC(C)C(N)=O` (stereo not given), the inhibition was 68.8% (active) and the normalized cell count was 181%. With `COC(=O)Nc1c(C)n(C)n(-c2ccccc2)c1=O` the inhibition was 13.9% (inactive) and the normalized cell count was 53.7%. For `COCC(=O)Nc1ccc(Br)cc1`, the inhibition was 73.3% (active) and the normalized cell count was 43.9%. With `Cc1cc(C)c2c(n1)nn1c(N3CCN(c4cccc(Cl)c4)CC3)cc(C)nc21` the inhibition was -82.8% (inactive) and the normalized cell count was 99.8%. For `O=C(CN1CCSCC1)N/N=C/c1ccc(Cl)cc1`, the inhibition was 35.3% (inactive) and the normalized cell count was 92.4%. For `Cc1cccc(C)c1NC(=O)C1(N(C(=O)c2ccccn2)c2ccc(O)cc2)CCCCC1`, the inhibition was 6.67% (inactive) and the normalized cell count was 38.5%. For `CN1C(=O)C(CC(=O)Nc2ccccc2)S/C1=N/c1nccs1` (stereo not given), the inhibition was -107% (inactive) and the normalized cell count was 120%. For `O=C(NCC1CCCO1)C(C(=O)c1ccccc1)n1cc(Cl)ccc1=O` (stereo not given), the inhibition was -40% (inactive) and the normalized cell count was 104%. In the case of `O=c1c([N+](=O)[O-])cccn1Cc1ccc(F)cc1Cl`, the inhibition was 73.3% (active) and the normalized cell count was 83.1%. With `COC(=O)c1cc(C)sc1NC(=O)CC1Nc2ccccc2NC1=O` (stereo not given) the inhibition was 40.5% (inactive) and the normalized cell count was 145%. With `N/C(=N\OC(=O)Cc1ccccc1[N+](=O)[O-])c1ccc(Br)cc1` the inhibition was 7.69% (inactive) and the normalized cell count was 129%. In the case of `C=CCSc1nc2ccccc2[nH]1`, the inhibition was 81.8% (active) and the normalized cell count was 184%. For `CCN(CC)CCn1c2ccc(Cl)cc2c2nc(C)sc21`, the inhibition was 46.1% (inactive) and the normalized cell count was 78.6%. With `Cn1nnnc1SCC(=O)N1CCN(C(c2ccccc2)c2ccccc2)CC1` the inhibition was -18.9% (inactive) and the normalized cell count was 68.2%. With `O=C(O)CSc1nnc(-c2ccc3c(c2)OCO3)n1-c1ccccc1` the inhibition was 15% (inactive) and the normalized cell count was 96.8%. With `CCOC(=O)c1ccc(NC(=O)C2CC(=O)Nc3nc4ccccc4n32)cc1` (stereo not given) the inhibition was -36.4% (inactive) and the normalized cell count was 131%. In the case of `N/C(=N\OC(=O)COc1ccc([N+](=O)[O-])cc1)c1ccc(Br)cc1`, the inhibition was -81.2% (inactive) and the normalized cell count was 113%. In the case of `COc1cccc2cc(S(=O)(=O)c3ccc(C)cc3)/c(=N/NS(=O)(=O)c3ccc(C)cc3)oc12`, the inhibition was 27.3% (inactive) and the normalized cell count was 139%. For `COc1cc(NC(=O)c2cccs2)ccc1NC(=O)c1ccccc1Cl`, the inhibition was 20% (inactive) and the normalized cell count was 118%. With `Cc1cccc(N(C(=O)c2ccc(CN3CCOCC3)o2)C(C(=O)NC2CCCCC2)c2ccc(F)cc2)c1` (stereo not given) the inhibition was 87.5% (active) and the normalized cell count was 98.6%. With `Cc1cccc(N(C(=O)Cc2cccs2)C(C(=O)NC2CCCC2)c2ccsc2)c1` (stereo not given) the inhibition was -23.3% (inactive) and the normalized cell count was 119%. In the case of `CCc1nnc(NS(=O)(=O)c2ccc(NC(=S)NC(=O)c3cccs3)cc2)s1`, the inhibition was -11.1% (inactive) and the normalized cell count was 96.4%. In the case of `CCOC(=O)c1nnn(-c2nonc2-n2cccc2)c1CN1CCC(C(=O)OCC)CC1`, the inhibition was 13.9% (inactive) and the normalized cell count was 99.3%. In the case of `Cc1cc(NC(=O)CN2C(=O)NC(CCc3ccccc3)C2=O)no1` (stereo not given), the inhibition was 60% (inactive) and the normalized cell count was 76%. In the case of `Cc1cccc(Cn2c(N3CCN(c4ccccc4)CC3)nc3c2c(=O)n(C)c(=O)n3C)c1`, the inhibition was -28.1% (inactive) and the normalized cell count was 82.7%.
